Inconclusive results are not listed. The source made the active and inactive calls. The call rests on the fitted dose curve; in most records, active means well fitted curve in the direction sought with a large enough effect; inconclusive means small, poorly fitted or top-dose-only effect, or another doubt; inactive means no such curve, though single readings can be large; an effect the other way counts as inactive or inconclusive.
Key:
[1] = Confirmation and Secondary Assay for Modulators of Hemoglobin Beta Chain Splicing at IVS2 654 locus (AID 910);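 further: HeLa cells stably carrying EGFP split by mutant beta-globin IVS2-654 intron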
Procedure, shortened: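 Readout: per-well total peak green fluorescence (488 nm ex, 500–520 nm em) from objects 5–250 µm, reflecting correct splicing of an EGFP-654 reporter. Compounds were applied for 2 days at 37 °C to overnight-plated HeLa EGFP-654 cells; controls were DMSO and 500 nM IVS2-654 PNA.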

[2] = Confirmation and Secondary Assay for Modulators of Hemoglobin Beta Chain Splicing at IVS2 705 locus (AID 930);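 further: HeLa cells stably expressing the EGFP-705 splicing reporter; GFP fluorescence per well restored by corrected splicing of the IVS2-705 intron in EGFP; series mostly up to about 46 µM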
Procedure, shortened: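 Read-out: total peak GFP fluorescence per well (488 nm excitation, 500-520 nm emission) by laser-scanning cytometry. Cells: HeLa EGFP-705 splicing reporter, 2 days compound exposure in Optimem/2% FCS.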

[3] = molecular target: Pyruvate kinase (Leishmania mexicana) (UniProt Q27686); experiment: qHTS Validation Assay for Inhibitors of Leishmania Mexicana Pyruvate Kinase (AID 945)
Sequence of Pyruvate kinase (Leishmania mexicana) (Q27686 2-499 E452W): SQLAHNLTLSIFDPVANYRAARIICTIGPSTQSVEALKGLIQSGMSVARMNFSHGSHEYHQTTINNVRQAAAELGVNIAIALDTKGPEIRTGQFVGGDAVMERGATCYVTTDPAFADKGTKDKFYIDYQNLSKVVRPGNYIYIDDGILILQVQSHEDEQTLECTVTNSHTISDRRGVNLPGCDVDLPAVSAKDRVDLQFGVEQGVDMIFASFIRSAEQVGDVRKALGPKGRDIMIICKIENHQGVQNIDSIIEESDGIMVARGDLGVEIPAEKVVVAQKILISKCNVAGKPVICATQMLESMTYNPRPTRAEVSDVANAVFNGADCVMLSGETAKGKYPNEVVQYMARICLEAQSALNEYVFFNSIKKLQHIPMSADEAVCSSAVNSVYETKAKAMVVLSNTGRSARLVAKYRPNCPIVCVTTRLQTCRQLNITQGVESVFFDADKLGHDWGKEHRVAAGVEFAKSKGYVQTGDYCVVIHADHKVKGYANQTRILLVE
Procedure, shortened: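 Luminescent ATP detection (PKLight) after a 1 h room-temperature reaction of 0.2 nM LmPYK E451W mutant with 0.5 mM PEP and 0.1 mM ADP at pH 7.2. Activity is normalized to DMSO-only control wells.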

[4] = qHTS Assay for Identification of Small Molecule Agonists for Thrombopoietin (TPO) Signaling Pathway (AID 917)
Procedure, shortened: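 Stimulation at the TPO EC50 (26 pM final) was used to detect activators. Ba/F3 mouse cells bearing human TPO receptor and a luciferase reporter under the Glycoprotein IIb promoter were exposed to compounds for 24 hrs at 37 C.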

[5] = molecular target: Muscarinic acetylcholine receptor M1 (Rattus norvegicus) (UniProt P08482); experiment: qHTS Assay for Antagonists of Acetylcholine Muscarinic M1 Receptor: Kinetic Measurement of Intracellular Calcium Response (AID 943);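 further: Fluo-4 calcium signal as peak divided by basal fluorescence over 4 min; series mostly up to about 35 µM; nearly all actives have a fitted effect of over 75% in size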
Sequence of Muscarinic acetylcholine receptor M1 (Rattus norvegicus) (P08482 whole entry, looked up): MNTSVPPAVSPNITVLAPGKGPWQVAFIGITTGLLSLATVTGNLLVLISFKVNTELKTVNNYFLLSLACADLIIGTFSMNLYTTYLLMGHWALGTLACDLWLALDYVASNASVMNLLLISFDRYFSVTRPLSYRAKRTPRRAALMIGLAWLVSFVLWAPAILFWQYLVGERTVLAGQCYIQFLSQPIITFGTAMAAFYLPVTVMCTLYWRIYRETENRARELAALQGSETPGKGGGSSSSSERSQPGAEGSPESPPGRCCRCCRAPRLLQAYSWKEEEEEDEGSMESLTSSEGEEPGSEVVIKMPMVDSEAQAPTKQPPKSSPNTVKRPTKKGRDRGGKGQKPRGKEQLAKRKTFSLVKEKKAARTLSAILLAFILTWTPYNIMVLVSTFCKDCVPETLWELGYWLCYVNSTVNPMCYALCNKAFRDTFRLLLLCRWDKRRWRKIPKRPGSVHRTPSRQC
Procedure, shortened: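 Read-out: peak over basal Fluo-4 fluorescence, kinetic at 1 Hz for 4 min after EC80 carbachol (100 nM final). Rat M1-CHO cells, dye loaded 1 h at 37C, compound added 10 min before agonist.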

[6] = molecular target: Muscarinic acetylcholine receptor M1 (Rattus norvegicus) (UniProt P08482); experiment: qHTS Assay for Antagonists of Acetylcholine Muscarinic M1 Receptor: Measurement of IP-One Response (AID 944); further: nearly all actives have a fitted effect of over 75% in size
Procedure, shortened: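 Read-out: HTRF competition between d2-IP1 and Eu-cryptate anti-IP1 antibody, emission 620 and 665 nm. Stimulus was carbachol, EC80 (200 nM), for 30 min in M1-CHO cells (rat receptor), after 10 min compound pre-treatment.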

Measured: Potency

CN1CCN(CCCN2c3ccccc3Sc3ccc(Cl)cc32)CC1
inactive: [1] | [2] | [3]

Nc1nc2c(ncn2COC(CO)CO)c(=O)[nH]1
inactive: [4] | [3]

CN(C)C(=O)C(CCN1CCC(O)(c2ccc(Cl)cc2)CC1)(c1ccccc1)c1ccccc1
inactive: [1] | [2] | [3]

CCOC(=O)Nc1ccc(NCc2ccc(F)cc2)nc1N
inactive: [4] | [5] | [6] | [3]

Source: PubChem BioAssay (NCATS)
